Hits are enriched below; roughly 7.9% of the tested compounds scored in any of these assays.
SW480 rereplic – induces DNA re-replication in SW480 colon adenocarcinoma cells; SW480 DNA re-replication, Hoechst DNA content imaging, 48 h; Potency, µM (top dose mostly 46.1 µM), without a hit: at the highest dose re-replication activation, actives largely listed as activators; actives 1.8% (n = 340,000); AID 624297; also: % of control where 0% means no effect; nearly all actives have a fitted effect of over 55% in size
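Treated cells incubate 48 hr (37 C, 5% CO2), are stained 40 min with Hoechst, and nuclear fluorescence is enumerated; a rise in nuclei with high DNA signal marks re-replication.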
MCF10A rereplic – DNA re-replication induction in MCF 10a cells. MCF 10A DNA re-replication, Hoechst nuclear intensity, 48 h. Potency, µM (series often up to 46.1 µM), inactives show at the top dose activity, positive = re-replication, actives largely listed as activators. actives 2.9% (n = 350,000). AID 624296; also: % of control where 0% means no effect; nearly all actives have a fitted effect of over 50% in size
HT1080NT lethal – kills 2HG-producing HT-1080-NT fibrosarcoma cells | HT-1080-NT fibrosarcoma viability, CellTiter-Glo ATP luminescence, 48 h | Potency, µM (series often up to 46.1 µM), inactives show at the top dose activity, negative = less viability, actives largely listed as cytotoxic | actives 1.6% (n = 360,000) | AID 686970;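 also: NT is the 2HG producing partner of a matched IDH1 knockdown line; 0% = DMSO-treated cells and -100% = media-only wells without cells; nearly all actives have a fitted effect of over 55% in size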
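HT-1080-NT fibrosarcoma cells (2HG-overproducing), 750 cells/well in RPMI with 5% FBS, dosed after 2 h and incubated 48 h at 37C. CellTiter-Glo luminescence normalized to DMSO and no-cell wells; concentration-response curves fitted and classed.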
KB-3-1 cytotox – kills parental KB-3-1 adenocarcinoma cells | KB-3-1 viability, CellTiter-Glo ATP luminescence, 72 h | Potency, µM (series often up to 46.1 µM), hits mostly cytotoxic | actives 1.4% (n = 400,000) | AID 1347075; also: % is scaled to controls: 0 for no effect and ±100 for the full control effect; nearly all actives have a fitted effect of over 60% in size
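Using CellTiter-Glo luminescence, growth of non-resistant KB-3-1 adenocarcinoma cells is assessed 72 h after pin-tool compound addition at 37 °C. Normalized responses across the concentration series yield fitted curves.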
KB-V1 cytotox – KB-V1 MDR subline cytotoxicity; Potency, µM (top dose mostly 46.1 µM), hits mostly cytotoxic; AID 1347076; KB-V1 MDR cells viability, CellTiter-Glo, 72 h; actives 3.4% (n = 400,000); also: % is scaled to controls: 0 for no effect and ±100 for the full control effect; nearly all actives have a fitted effect of over 60% in size
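In this primary screen, KB-V1 cells overexpressing P-gp are incubated with library compounds (lowest to highest concentration) for 72 h at 37 degrees C before a luminescent ATP viability read.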
HT1080 IDH1KD tx – toxicity to HT-1080 IDH1 knockdown cells (counter line). actives 2% (n = 360,000). HT-1080 IDH1 knockdown viability, ATP luminescence, 48 h. Potency, µM (titrated, usually from 46.1 µM), for the others: top-dose activity, negative = toxicity, hits mostly cytotoxic;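 also: 0% = DMSO wells and -100% = cell-free medium wells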
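Assay cells: HT-1080 with IDH1 knockdown, 750 per well, RPMI/5% FBS. Exposure: 48 h at 37 °C following 2 h pre-incubation. Read: CellTiter-Glo luminescence; fitted concentration-response, curve class assigned.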
* = called active by the depositor; i = inactive; ? = inconclusive; / = no result given; [ ] = dose if it differs, or a comment. Calls follow the shape of the dose curve; as a rule, active = well fitted curve in the direction sought with a large enough effect; inconclusive = small, poorly fitted or top-dose-only effect, or another doubt; inactive = no such curve, though single readings can be large; an effect the other way counts as inactive or inconclusive. Potency is read from the fitted curve at half-maximal effect.

SMILES	SW480 rereplic	MCF10A rereplic	HT1080NT lethal	KB-3-1 cytotox	KB-V1 cytotox	HT1080 IDH1KD tx
CCc1cccc2c(C(=O)CN3C(=O)NC4(CCCCCC4)C3=O)c[nH]c12	9%	?	?	?	?	5.8µM*
O=CNc1cc(-c2ccc(C(=O)NC3CC3)cc2)cn2c(-c3ccc(F)cc3)cnc12	/	/	?	i	?	8.2µM*
Cc1nnnn1/C(=C\c1ccccc1)C(=O)OCC(=O)NC(C)(C)C	?	?	-21%	i	i	?
Cc1ccc(C(=O)NC2CCCc3ccccc32)cc1[N+](=O)[O-] (stereo not given)	?	?	?	i	?	13µM*
CCOC(=S)SCc1cn2ccc(C)cc2n1	4%	16µM*	9%	i	i	10%
CCSc1nnc(NC(=O)c2nc(S(=O)(=O)Cc3ccc(F)cc3)ncc2Cl)s1	?	27%	?	?	i	?
CC(C)Cc1nc2sc3c(=O)[nH]cnc3c2c2c1CCC2	-6%	6%	-5%	i	16µM*	-6%
Cc1ccc(C(=O)N(CC(=O)NC2CCCC2)c2ccccc2C)s1	1%	2%	12%	i	i	2%
CCOC(=O)c1ccccc1NC(=O)C(=O)Nc1ccc2nc3n(c(=O)c2c1)CCCCC3	/	/	/	i	i	/
Cc1ccc2c(c1)N(CCCC(=O)NCCCN1CCCCC1)C(=O)CO2	-4%	1%	-4%	i	i	8%
COc1cccc(NC(=O)c2cc3c(=O)n(C)c4ccccc4c3n2C)c1	/	/	/	i	i	/
CC1(C)c2ssc(=S)c2-c2ccccc2N1C(=O)CSC1=NCCS1	4%	23%	3%	i	16µM*	-11%
COc1ccc([N+](=O)[O-])c(S(=O)(=O)c2ccccc2)n1	?	24%	21µM*	?	23µM*	13µM*
COc1ccc(-c2cc(C(=O)N3CC(C)CC(C)C3)c3ccccc3n2)cc1OC (stereo not given)	16%	26%	0%	i	i	-1%
COc1nc(OC)nc(Oc2ccc(Cl)cc2[N+](=O)[O-])n1	-5%	2%	7%	i	i	-4%
CCOc1ccc(NC(=O)Cn2cnc3sc(C)c(S(=O)(=O)N4CCN(c5ccccc5OC)CC4)c3c2=O)cc1	/	/	/	i	i	/
COc1ccc(OC)c2sc(N(Cc3cccnc3)C(=O)c3ccc(C(C)=O)cc3)nc12	/	/	/	i	i	/
COc1cccc(NC(=O)CN(C)C(=O)C(CCSC)NC(=O)c2ccco2)c1 (stereo not given)	1%	-1%	-7%	i	18µM*	-2%
Cc1ccc2cccc(N=Cc3c(C)[nH]n(-c4ccccc4)c3=O)c2n1	7.3µM*	2%	-18%	i	13µM*	?
C=Cc1ccc(Cn2c(=O)cc(C)c3c(C)nn(C)c32)cc1	/	/	/	?	i	/
CC(C(=O)NCC1CCCO1)N(C(=O)c1snc(C(N)=O)c1N)c1cccc(F)c1 (stereo not given)	-2%	-6%	-4%	i	12µM*	0%
CCc1nc(CN2CCCC(C(=O)Nc3ccc(-c4cccc(OC)c4)cc3)C2)c(C)[nH]1 (stereo not given)	/	/	-17%	i	i	-25%
Cn1c(N=Nc2ccccc2)nc2ccccc21	?	?	8.2µM*	i	8.2µM*	10µM*
OCCCNC(=S)Nc1ccc(Oc2ccccc2)cc1	0%	5%	-6%	i	i	-7%
NNc1nc2c(-c3cccc(C(F)(F)F)c3)nnn2c2ccccc12	3.7µM*	2.9µM*	21µM*	?	?	21µM*
SMILES	SW480 rereplic	MCF10A rereplic	HT1080NT lethal	KB-3-1 cytotox	KB-V1 cytotox	HT1080 IDH1KD tx
COc1ccc(-c2cc(C(F)F)n3ncc(C(=O)N4CCN(C)CC4)c3n2)cc1	16%	17%	-2%	i	i	0%
C=C(C)C(=O)Nc1nnc(-c2cccs2)s1	19%	10µM*	0%	i	i	0%
O=C(NCCCN1CCOCC1)c1cc(-c2ccc(Br)cc2)nc2ccccc12	6%	9%	-15%	i	i	-19%
COc1ccc(Nc2nc3c(S(=O)(=O)c4ccccc4)nnn3c3ccc(Cl)cc23)c(OC)c1	/	/	/	i	?	/
Cc1cc(C)cc(-n2c(C)cc(/C=N/NC(=O)CSc3ncccn3)c2C)c1	?	18µM*	?	?	?	?
CCOc1ccccc1C1CC(=O)Nc2c1c(=O)n(C)c1ncnn21 (stereo not given)	/	/	/	i	i	/
N/C(=N\OC(=O)c1cccc(C(F)(F)F)c1)c1cnccn1	-33%	-9%	-2%	i	i	-4%
COc1ccc(-c2nc(SC(C)C(=O)Nc3ccc(NC(C)=O)cc3)n[nH]2)cc1 (stereo not given)	-5%	0%	3%	i	i	4%
CC(C)(C)Sc1ccc(/C=N/O)cc1[N+](=O)[O-]	2%	4%	-15%	i	23µM*	-19%
O=C(NC(=S)Nc1nc(-c2ccc(Cl)cc2)cs1)c1cccs1	-137%	?	10%	i	i	4%
C[C@H](NC(=O)c1ncn2c1C(=O)N[C@@H](C)C2)c1ccccc1	/	/	3%	i	?	-3%
COc1cc(OC)c(NS(=O)(=O)c2cc(-c3cnc(C4CC4)o3)ccc2C)cc1Cl	/	/	/	i	i	/
CCCCN(CC)CCCNC(=O)Cn1ncc2c3ccccc3n(Cc3ccccc3F)c2c1=O	/	/	/	i	i	/
CCn1c(N2CCN(S(=O)(=O)c3ccc(OC)cc3)CC2)nc2ccccc21	6%	-2%	-29%	i	13µM*	?
O=C(O)CCC(=O)Nc1cccc2cccnc12	0%	-8%	-9%	i	i	13%
CCS(=O)(=O)c1nc(S(=O)(=O)c2ccc(Cl)cc2)c(NCc2ccc(Cl)cc2)s1	/	/	/	i	i	/
COc1ccc(/C=N/NC(=O)c2cc(-c3ccc4c(c3)OCO4)n[nH]2)cc1OC	12%	-4%	-4%	i	i	-2%
NC(=O)NNc1ccccc1	26%	4%	/	/	/	/
O=C(Cc1ccc(Cl)cc1)Nc1ccc(SC(F)F)cc1	-35%	?	-1%	?	21µM*	-7%
CN(C(=O)C1CCC1C(=O)O)c1nc(-c2ccc(Cl)s2)cs1 (stereo not given)	12%	-10%	0%	i	i	0%
CCc1ccc(C(=O)c2cn(CC(=O)NC3CCCCC3)c3nc(C)ccc3c2=O)cc1	/	/	/	i	i	/
COc1cc(CNCCc2ccc(S(N)(=O)=O)cc2)ccc1OCc1ccc(Cl)cc1	?	13µM*	-4%[9.24 µM]	?	?	13µM*

Screening results: PubChem, National Center for Advancing Translational Sciences (NCATS)
